Measurements as given in PubChem BioAssay (NCATS).
Inconclusive results are not listed. Activity calls are given as the source filed them. Calls follow the shape of the dose curve; as a rule, active = well fitted inhibition curve with a large enough effect; inconclusive = small, poorly fitted or top-dose-only effect; inactive = no such curve, though single readings can be large or run the other way.

Assay: Primary qHTS for small molecule stabilizers of the endoplasmic reticulum resident proteome: Secreted ER Calcium Modulated Protein (SERCaMP) assay (AID 1508630)
Details: SH-SY5Y GLuc-SERCaMP (Gaussia luciferase released on ER calcium loss) secretion, thapsigargin, luminescence; series mostly up to 38.4 µM; activity change, negative = inhibition: at the top concentration
How it was run: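 GLuc-SERCaMP-expressing SH-SY5Y cells, pretreated 16 h with compound, are challenged with thapsigargin to empty ER calcium stores; after 4 h, coelenterazine is added directly to the medium and luminescence is imaged.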
% is scaled to controls: 0 for no effect and ±100 for the full control effect.

Row | Structure (SMILES) | activity change, negative = inhibition | Potency
1 | O=C(O)c1ccc(O)c2ncc(N3CCOCC3)cc12 | 2.18% (inactive) | 
2 | Oc1ccc(C=Cc2cc(O)cc(O)c2)cc1 | 17.5% (inactive) | 
3 | CN(CC=CC#CC(C)(C)C)Cc1cccc2ccccc12 | -8.65% (inactive) | 
4 | CCC[C@@H](NC(=O)[C@@H]1[C@H]2CCC[C@@H]2CN1C(=O)[C@@H](NC(=O)[C@@H](NC(=O)c1cnccn1)C1CCCCC1)C(C)(C)C)C(=O)C(=O)NC1CC1 | -55.6% (inactive) | 
5 | COc1ccc2cc1Oc1ccc(cc1)C[C@H]1c3cc(c(OC)cc3CCN1C)Oc1c(OC)c(OC)cc3c1[C@H](C2)N(C)CC3 |  | inactive
6 | C#C[C@]1(O)CC[C@H]2[C@H]3CCc4cc(OC)ccc4[C@H]3CC[C@@]21C | 56.1% (inactive) | 
7 | CON(C)C(=O)N1N=C(c2cc(F)ccc2F)S[C@]1(CCCN)c1ccccc1 | 8.27% (inactive) | 
8 | C[C@H](CCC(=O)O)[C@H]1CC[C@H]2[C@H]3[C@@H](CC[C@]12C)[C@@]1(C)CC[C@@H](O)C[C@H]1C[C@@H]3O | -15.8% (inactive) | 
9 | CCC(=O)OCC(=O)[C@@]1(OC(=O)CC)[C@@H](C)C[C@@H]2[C@H]3CCC4=CC(=O)C=C[C@]4(C)[C@@]3(F)[C@@H](O)C[C@@]21C | 38% (inactive) | 
10 | CCC(=C(CC)c1ccc(O)cc1)c1ccc(O)cc1 | -2.51% (inactive) | 
11 | CN(C)CCOc1ccc(-c2nc(-c3ccc4c(c3)CCC4=NO)c(-c3ccncc3)[nH]2)cc1 | 145% (inactive) | 
12 | C[C@H]1O[C@@H](n2cc(F)c(=O)[nH]c2=O)[C@H](O)[C@H]1O | 38.4% (inactive) | 
13 | O=C(Nc1ccccc1)Nc1ccc(-c2ccc(C(=O)[C@H]3CCC[C@H]3C(=O)O)cc2)cc1 | 109% (inactive) | 
14 | Cc1c(-c2cccc3c(CCCOc4cccc5ccccc45)c(C(=O)O)n(Cc4cccnc4)c23)c(COc2ccc(N3CCN([S+](=O)([O-])N(C)C)CC3)cc2)nn1C | 76.1% (inactive) | 
15 | CC1(C)C(N(O)C(=O)Nc2ccc(Cl)cc2)N(c2ccc(Cl)cc2)C(=O)N1CC(=O)NN=CC=Cc1ccc([N+](=O)[O-])o1 (configuration not stated) | -27.5% (inactive) | 
16 | CC=C(C(=CC)c1ccc(O)cc1)c1ccc(O)cc1 | 218% (inactive) | 
17 | OC[C@H]1O[C@@H](Oc2ccc(O)cc2)[C@H](O)[C@@H](O)[C@H]1O | 179% (inactive) | 
18 | CCCCC(C=O)NC(=O)C(CC(C)C)NC(=O)OCc1ccccc1 (configuration not stated) | 13.1% (inactive) | 
19 | C=CC[N+]1([C@H]2C[C@H]3[C@@H]4CC[C@H]5C[C@H](O)[C@@H](N6CCOCC6)C[C@]5(C)[C@@H]4CC[C@]3(C)[C@H]2OC(C)=O)CCCC1 | -0.81% (inactive) | 
20 | COc1ccc(-c2cc(=O)c3c(O)cc(O[C@@H]4O[C@H](CO[C@@H]5O[C@@H](C)[C@H](O)[C@@H](O)[C@@H]5O)[C@@H](O)[C@H](O)[C@@H]4O)cc3o2)cc1O | 0% (inactive) | 
21 | CCC(c1ccc(O)cc1)C(CC)c1ccc(O)cc1 (configuration not stated) | 125% (inactive) | 
22 | CCCCCCOC(=O)N=C(N)c1ccc(NCc2nc3cc(C(=O)N(CCC(=O)OCC)c4ccccn4)ccc3n2C)cc1 | -3.78% (inactive) | 
23 | CC(C)CN(C[C@H](O)[C@H](Cc1ccccc1)NC(=O)O[C@H]1CCOC1)S(=O)(=O)c1ccc(N)cc1 | -27.6% (inactive) | 
24 | C[C@@H]1[C@H](C)CC[C@]2(C(=O)O)CC[C@]3(C)C(=CC[C@@H]4[C@@]5(C)CC[C@H](O)C(C)(C)[C@H]5CC[C@]43C)[C@@H]12 | 103% [at 76.3 µM] (inactive) | 
25 | Cc1cc(CS(=O)(=O)c2ccccc2)cc(OCc2ccc(CN3CCC[C@H]3CO)cc2)c1 | -19.9% (inactive) | 
26 | CC1=C(CC(=O)O)c2cc(F)ccc2C1=Cc1ccc(S(C)=O)cc1 (configuration not stated) | 0% (inactive) | 
27 | CC(C)c1onc(-c2c(Cl)cccc2Cl)c1COc1ccc(C=Cc2cccc(C(=O)O)c2)c(Cl)c1 | -16.5% (inactive) | 
